# Shown are actives, neighbours in structure and some others; about 19% of the full set was active somewhere.
# DT40 TDP1 no CPT: qHTS for Inhibitors of human tyrosyl-DNA phosphodiesterase 1 (TDP1): qHTS in cells in absence of CPT | Potency, µM (titrated, usually from 46.2 µM), most hits filed as inhibitors | hit rate 15% among 420,000 | DT40 Tdp1-/- hTDP1 cells, no CPT, ATP luminescence, 48 h; also: nearly all actives have a fitted effect of over 55% in size
#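 Seeded 400 DT40-hTDP1 cells/well (vehicle DMSO, no 20 nM CPT); pinned compounds; ≥48 hr at 37 °C; CellTiter-Glo luminescence as viability measure.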
# IL1B secr inh: qHTS for Inhibitors of Inflammasome Signaling: IL-1-beta AlphaLISA Primary Screen; THP-1 LPS/ATP IL-1B secretion, AlphaLISA, 16 h; stronger effect = lower value; activity change, % at 57.5 µM; hit rate 4.7% among 360,000; in the data active = activity change below about -50%; inconclusive = mostly about -30% to -49%
#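 THP-1 cells pretreated 1 hr with compounds (up to 57.5 uM final), then stimulated with LPS (250 ng/mL final) plus ATP (1.25 mM final); secreted IL-1B measured by AlphaLISA after 16 hr, decreased signal indicating inhibition.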
# HT1080 IDH1KD tx: qHTS for induction of synthetic lethality in tumor cells producing 2HG: qHTS for the HT-1080-IDH1KD cell line. HT-1080 IDH1 knockdown viability, ATP luminescence, 48 h. Potency, µM (titrated, usually from 46.1 µM), actives largely listed as cytotoxic. hit rate 2% among 360,000. AID 686971, 2013
#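 Knockdown cells (IDH1KD HT-1080) received compounds 2 h after plating at 750 cells/well and were kept 48 h at 37 °C in 5% FBS RPMI. A CellTiter-Glo luminescence read gave % activity for curve fitting.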
# uPA generation: qHTS for Inhibitors of Cell Surface uPA Generation; AID 540303, 2011; Potency, µM (series often up to 38.3 µM), actives largely listed as inhibitors; hit rate 0.31% among 330,000; cell surface uPA generation assay, qHTS; active = well fitted inhibition curve with a large enough effect; inconclusive = small, poorly fitted or top-dose-only effect; inactive = no such curve, though single readings can be large or run the other way; tested in mouse RAW 264.7 cells; also: nearly all actives have a fitted effect of over 55% in size
# HT1080NT lethal: qHTS for induction of synthetic lethality in tumor cells producing 2HG: qHTS for the HT-1080-NT fibrosarcoma cell line; Potency, µM (top dose mostly 46.1 µM), usual class: cytotoxic; HT-1080-NT fibrosarcoma viability, CellTiter-Glo ATP luminescence, 48 h; hit rate 1.6% among 360,000; AID 686970, 2013;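 also: NT is the 2HG producing partner of a matched IDH1 knockdown line; nearly all actives have a fitted effect of over 55% in size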
#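 Fibrosarcoma NT cells, 750 per well in 5% FBS RPMI, were exposed to compound for 48 hours. Viability: CellTiter-Glo luminescence.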
# DT40 TDP1 CPT: qHTS for Inhibitors of human tyrosyl-DNA phosphodiesterase 1 (TDP1): qHTS in cells in presence of CPT; chicken DT40 Tdp1-/-;hTDP1 cells + 20 nM CPT, ATP luminescence, 48 h; hit rate 12% among 420,000; Potency, µM (titrated, usually from 46.2 µM), hits mostly inhibitors; also: nearly all actives have a fitted effect of over 55% in size
#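 Chicken DT40 Tdp1-/- cells complemented with human TDP1, 400 cells/well, exposed to compounds plus 20 nM camptothecin for at least 48 h at 37 C; viability read as ATP content by CellTiter-Glo luminescence.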
# A number is an active result; n = inactive; u = inconclusive; x = not tested or not shown; ! = a repeat was not active. Unless noted, calls follow the shape of the dose curve; as a rule, active = well fitted curve in the direction sought with a large enough effect; inconclusive = small, poorly fitted or top-dose-only effect, or another doubt; inactive = no such curve, though single readings can be large; an effect the other way counts as inactive or inconclusive.
SMILES,DT40 TDP1 no CPT,IL1B secr inh,HT1080 IDH1KD tx,uPA generation,HT1080NT lethal,DT40 TDP1 CPT
Cn1cccc1C(C#N)c1cccc(F)c1C#N (stereo not drawn),18.4µM,n,n,n,n,u
Clc1ccc(-c2csc(N/N=C/c3ccco3)n2)cc1,7.3µM,n,n,n,n,u
CCN(CC)CCN1C(=O)c2oc3ccccc3c(=O)c2C1c1cccc(Br)c1 (stereo not drawn),n,n,n,n,n,n
Cc1csc2ncnc(N3CCN(S(=O)(=O)c4cccc(C(F)(F)F)c4)CC3)c12,3.7µM,n,n,u,n,9.2µM
Cc1ccc2oc(=O)n(CCCOc3ccccc3Cl)c2c1,u,x,x,x,x,21µM
Cc1ccc(CC2(C)C(=O)Nc3c(Cl)ccc(Cl)c32)cc1 (stereo not drawn),16µM,n,n,x,u,u
CC(C)CC(=O)N1CCN(c2ccc(NC(=O)c3ccco3)cc2)CC1,n,n,n,n,n,n
CN1c2ccccc2C(C)(C)C12C=Cc1cc(O)ccc1O2 (stereo not drawn),16µM,-74,u,n,u,13µM
O=C1OC(c2ccc3ccccc3c2O)(c2ccc3ccccc3c2O)c2ccccc21,5.2µM,-51,u,n,n,5.8µM
Cc1ccc(S(=O)(=O)Nc2ccc3c(c2)nc(CCN2CCOCC2)n3C)cc1,n,u,n,n,n,n
C[C@H]1NC(=O)[C@]2(C)[C@@H](c3ccccc3)[C@H]3COc4ccccc4[C@H]3N2C1=O,n,n,n,n,n,n
Cc1ccc(-c2cc(C(=O)N3CCc4ccccc4C3)[nH]n2)cc1C,u,n,n,n,n,n
O=C(Cc1ccc(Br)cc1)NC1CCSC1=O (stereo not drawn),n,n,n,n,n,n
CC(C)COc1ccc(C(=O)N2CCC(c3nc4ccccc4s3)CC2)cc1,u,x,x,x,x,n
O=C(CSc1nc2sc3c(c2c(=O)n1-c1ccccc1)CCCC3)NCc1ccco1,u,n,n,n,n,15µM
COc1ccc2cc(C(=O)NCc3ccccc3CN3CCCC3)ccc2c1,u,-68,n,n,n,u
Cc1ccc(OCCn2c(CCCO)nc3ccccc32)cc1,u,n,n,n,n,u
O=C(NC1CCCC1)C(c1cccnc1)N(C(=O)c1csnn1)c1ccc(F)cc1 (stereo not drawn),n,n,n,n,n,n
COc1ccc(C2Nc3ccccc3C(=O)N2c2ccccc2F)cc1COc1ccc(NC(C)=O)cc1 (stereo not drawn),17.8µM,x,x,x,x,11.2µM
Fc1cc(F)c2ncc3c(-c4ccccc4)nn(-c4cccc(Cl)c4)c3c2c1,n,x,x,x,x,n
O=C(Nc1cccc(Cl)c1)OCc1cnc(Cl)s1,n,n,n,n,n,u
COc1ccc(N(Cc2cccs2)C(=O)COc2cccc(C)c2C)cc1,18µM,x,x,x,x,u
CSc1cccc(NS(=O)(=O)c2ccc3[nH]cc(C(=O)N4CCCC4)c(=O)c3c2)c1,n,x,x,x,x,n
OC(COc1ccc(Cl)cc1)CN1CCN(c2ccccc2)CC1 (stereo not drawn),n,n,n,n,n,n
CCC(=O)C1=C(c2ccccc2)N(C(=O)CC)n2c(nnc2C2CCCCC2)S1,n,x,x,x,x,n
SMILES,DT40 TDP1 no CPT,IL1B secr inh,HT1080 IDH1KD tx,uPA generation,HT1080NT lethal,DT40 TDP1 CPT
CC[N+](C)(CC)CCOC(=O)C(O)(c1ccccc1)C1CCCCC1 (stereo not drawn),u,-55.4,n,u,u,u
COc1ccc(-c2csc(C(NC(C)=O)c3cccc(F)c3)n2)cc1 (stereo not drawn),16.4µM,n,n,x,n,u
CC1(C)CN(c2ccccc2)N(Cc2ccc(F)cc2)C1=O,9.2µM,n,n,x,n,9.2µM
O=C(NCC(=O)N1CCN(C/C=C/c2ccccc2)CC1)c1ccc(OC(F)F)cc1,15µM,n,n,n,n,u
CNc1nc(C)c([N+](=O)[O-])c(Nc2ccc(OC)cc2)n1,23µM,n,n,n,n,u
O=C(CCCSc1ccc(Cl)cc1)Nc1ccccc1O,u,n,n,n,n,n
Cc1cccn2c(=O)c3cc(C(=O)NC4CCCC4)sc3nc12,u,n,n,n,n,u
CCSc1nc2sc3c(c2c(=O)n1-c1ccccc1)CCN(C)C3,u,n,n,n,n,u
Cc1cccc(OCC(O)CN2CCNCC2)c1 (stereo not drawn),n,n,n,n,n,n
Cc1cc(Cl)ccc1NNC(=O)c1cccs1,n,n,u,n,u,n
CC(C)(C)OC(=O)N1CCC(CC2CC(c3cccc(Br)c3)=NO2)(C(=O)NCC2CCCCC2)CC1 (stereo not drawn),16µM,n,n,n,n,u
C[C@@H]1CN([C@H](C)CO)C(=O)CCCn2nncc2CO[C@@H]1CN(C)C(=O)Nc1cccc2ccccc12,n,n,n,x,n,n
O=C(c1ccc2c(c1)N(Cc1ccc(F)cc1)CCS2)N1CCOCC1,u,n,n,n,n,u
Cc1ccc(S(=O)(=O)CCNC(=O)Cc2ccccc2)cc1,u,n,n,n,n,20.6µM
C/C(=N\NC(=O)C(C)Sc1ccccc1)C(C)(C)C (stereo not drawn),n,n,n,n,n,n
COc1ccc(-c2noc(-c3ccccc3-c3ccccc3)n2)cc1OC,26µM,n,n,n,n,u
NC(Cc1ccc(Cl)cc1)c1csc(NC(=O)Nc2ccccc2)n1 (stereo not drawn),15µM,n,18µM,x,23µM,13µM
COc1ccc(CCC(=O)NCc2ccc3c(c2)CCN3C(=O)c2ccc(Cl)cc2)cc1,u,x,x,x,x,n
CCOC(=O)C1=C(C)NC(C)=C(C(=O)OCC)C1c1ccc(Br)o1,23.1µM,-72.0,n,n,n,9.2µM
COc1c(C)cc(Br)cc1C(=O)Nc1ccc(Cc2ccncc2)cc1,u,-79,u,n,u,u
CN(C)CCOc1ccc2ccccc2c1,n,n,n,n,n,n

# Compound activity deposited in PubChem by National Center for Advancing Translational Sciences (NCATS).
